Source: PubChem BioAssay (Tox21)
Values joined by “and” are separate entries in the source; they are usually repeats but may differ in a detail not shown here. Equal values may be shown once. Inconclusive results are not listed. A structure can be active in one record and inactive in another. Active and inactive are the calls of the source. The call rests on the fitted dose curve.

Assays:
[1] = biological target: Acetylcholinesterase (Homo sapiens) (UniProt P22303); experiment: Acetylcholinesterase (AChE) small molecule antagonists: colormetric cell-based qHTS assay (AID 1347395); further: nearly all actives have a fitted effect of over 30% in size; further: potency means the concentration at half of the fitted maximal effect
Sequence of Acetylcholinesterase (Homo sapiens) (P22303 whole entry, looked up): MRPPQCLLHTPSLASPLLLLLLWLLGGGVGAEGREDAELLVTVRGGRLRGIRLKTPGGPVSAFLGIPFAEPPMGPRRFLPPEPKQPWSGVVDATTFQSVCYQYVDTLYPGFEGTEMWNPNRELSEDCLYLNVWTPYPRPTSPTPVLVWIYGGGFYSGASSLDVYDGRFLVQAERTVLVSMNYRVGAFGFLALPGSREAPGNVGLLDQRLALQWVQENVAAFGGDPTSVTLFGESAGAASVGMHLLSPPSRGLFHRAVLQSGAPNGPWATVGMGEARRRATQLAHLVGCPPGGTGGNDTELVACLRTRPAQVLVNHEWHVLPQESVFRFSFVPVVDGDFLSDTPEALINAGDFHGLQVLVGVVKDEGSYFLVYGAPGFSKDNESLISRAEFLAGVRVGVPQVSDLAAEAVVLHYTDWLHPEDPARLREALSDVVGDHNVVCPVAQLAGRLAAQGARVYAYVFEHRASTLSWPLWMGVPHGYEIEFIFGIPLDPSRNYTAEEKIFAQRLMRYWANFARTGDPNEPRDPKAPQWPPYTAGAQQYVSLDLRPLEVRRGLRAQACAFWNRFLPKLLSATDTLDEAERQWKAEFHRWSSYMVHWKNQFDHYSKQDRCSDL
Procedure, shortened: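 SH-SY5Y cells; cpd 30 min 37 C; + DTNB/acetylthiocholine, 90 min 37 C; colorimetric thiocholine read; qHTS.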

[2] = biological target: Acetylcholinesterase (Homo sapiens) (UniProt P22303); experiment: Acetylcholinesterase (AChE) small molecule antagonists: enzyme-based qHTS assay (AID 1347397); conditions: Potency: AChE enzyme activity inhibition; outcome: AChE enzyme activity inhibition; further: nearly all actives have a fitted effect of over 55% in size; further: potency means the concentration at half of the fitted maximal effect
Procedure, shortened: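 Colorimetric DTNB read-out of thiocholine released from acetylthiocholine by recombinant human AChE (50 mU/mL as dispensed). Compounds were preincubated 30 min at RT before substrate/DTNB addition, with a 10 min RT reaction.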

[3] = biological target: Acetylcholinesterase (Homo sapiens) (UniProt P22303); experiment: Acetylcholinesterase (AChE) small molecule antagonists: fluorescence cell-based qHTS assay (AID 1347398); conditions: Potency: AChE activity; outcome: AChE activity; further: nearly all actives have a fitted effect of over 50% in size; further: potency means the concentration at half of the fitted maximal effect
Procedure, shortened: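 SH-SY5Y, 2,000 cells/well, attached overnight; cmpd 30 min 37 C; acetylthiocholine/Thiolite Green cocktail 40 min RT; fluorescence Ex/Em 490/520 nm.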

[4] = biological target: Acetylcholinesterase (Homo sapiens) (UniProt P22303); experiment: Acetylcholinesterase (AChE) small molecule antagonists: enzyme-based qHTS assay with human liver microsomes (AID 1347399); conditions: Potency: qHTS inhibition; outcome: qHTS inhibition; further: nearly all actives have a fitted effect of over 60% in size
Procedure, shortened: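 Recombinant human AChE (50 mU/mL in the enzyme mix) and human liver microsomes (0.25 mg/mL final) were preincubated with compound and NADPH (0.25 mg/mL final) for 30 min at 37 C. Acetylthiocholine/DTNB was then added; thiocholine was read colorimetrically after 10 min at room temperature.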

Measured: Potency

CCC(C)(C)OC
inactive: all assays above

CCC(=O)c1ccc(O)cc1
inactive: all assays above

O=C1CCC(=O)O1
inactive: all assays above

O=C(O)c1ccc(O)cc1
inactive: all assays above

Cn1cnc2c(=O)[nH]c(N)nc21
inactive: all assays above

C[C@H]1[C@@H](c2ccccc2)NC(=O)N1C
inactive: all assays above

Cc1cc2nc3c(=O)[nH]c(=O)nc-3n(C[C@H](O)[C@H](O)[C@H](O)CO)c2cc1C
active: [1] 35.2 µM and 33 µM
inactive: all other assays above

O=[N+]([O-])c1ccc(/C=N\O)o1
inactive: all assays above

Cc1cc(=O)oc2cc(O)cc(O)c12
inactive: all assays above

CC[C@H]1OC(=O)[C@H](C)[C@@H](O[C@H]2C[C@@](C)(OC)[C@@H](O)[C@H](C)O2)[C@H](C)[C@@H](O[C@@H]2O[C@H](C)C[C@H](N(C)C)[C@H]2O)[C@](C)(O)C[C@@H](C)C(=O)[C@H](C)[C@@H](O)[C@]1(C)O
inactive: all assays above

CSc1cnc(C)cn1
inactive: all assays above

O=C1c2ccccc2CCc2ccccc21
inactive: all assays above

CSc1cnccn1
inactive: all assays above

CCCCN(CCC(=O)OCC)C(C)=O
inactive: all assays above

NCCN
inactive: all assays above

Nc1ccc([N+](=O)[O-])c(N)c1
inactive: all assays above

Cc1ccc(C)c(S(=O)(=O)O)c1
inactive: all assays above

CCC(=O)OC
inactive: all assays above

O=[N+]([O-])c1cccc(Cl)c1
inactive: all assays above

CC(C)c1ccccc1O
inactive: all assays above

Cc1c(N(C)CS(=O)(=O)O)c(=O)n(-c2ccccc2)n1C
inactive: all assays above

CC(O)CC(C)O (stereo not given)
inactive: all assays above

O=C(Oc1ccccc1)c1ccccc1O
inactive: all assays above

CCCNCCC
inactive: all assays above

O=C(O)CP(=O)(O)O
inactive: all assays above

CC(CCC(=O)O)C(=O)O (stereo not given)
inactive: all assays above

C=C(C)C(=O)OCCO
inactive: all assays above

c1cc[nH]c1
inactive: all assays above

Cc1cccc2cccnc12
inactive: all assays above

CCCC(C)C(=O)OCC (stereo not given)
inactive: all assays above

Fc1ccc(C(c2ccc(F)cc2)N2CCNCC2)cc1
inactive: all assays above

CC(=O)c1ccccc1
inactive: all assays above

O=C(O)CCCC(=O)O
6.21 µM (active) and inactive: [1]
inactive: all other assays above

Nc1ccc(S(=O)(=O)NC(=O)c2ccccc2)cc1
inactive: all assays above

O=C(O)c1cc(C(=O)O)cc([N+](=O)[O-])c1
inactive: all assays above

CC(=O)c1ccc2ccccc2c1
inactive: all assays above

Oc1ccc(CCNCCCCCCNCCc2ccccc2)cc1O
active: [1] 7.76 µM | [2] 27.5 µM | [3] 13.8 µM
inactive: [4]

CCCCC(CC)COP(=O)(O)OCC(CC)CCCC (stereo not given)
inactive: all assays above

CC(C)c1cccc(C(C)C)c1
inactive: all assays above

O=C(O)c1ccccc1OP(=O)(O)O
inactive: all assays above

N#CCC(=O)O
inactive: all assays above

O=S(=O)(Oc1ccc(Cl)cc1Cl)c1ccccc1
inactive: all assays above

CC(C)CC=O
inactive: all assays above

CCCNC(C)C(=O)Nc1ccccc1C (stereo not given)
inactive: all assays above

C[C@]12C=CC(=O)C=C1CC[C@H]1[C@@H]3C[C@@H](O)[C@](O)(C(=O)CO)[C@@]3(C)C[C@H](O)[C@@]12F
inactive: all assays above

N#Cc1cc2ccccc2c2ccccc12
inactive: all assays above

NCCS(=O)(=O)O
inactive: all assays above

NCCNC(=O)c1ccc(Cl)cn1
inactive: all assays above

O=C(OCCOCCOCCOC(=O)c1ccccc1)c1ccccc1
inactive: all assays above

C=CCNC(N)=S
inactive: all assays above

C=C1C(C)(C)[C@@]2(Cl)C(Cl)[C@]1(Cl)C(Cl)(Cl)C2(Cl)Cl (stereo not given in full)
inactive: all assays above

CCCCS(=O)(=O)N[C@@H](Cc1ccc(OCCCCC2CCNCC2)cc1)C(=O)O
inactive: all assays above

CCn1cc(C(=O)O)c(=O)c2cc3c(cc21)OCO3
inactive: all assays above

COc1ccc2c(c1)c(CC(=O)O)c(C)n2C(=O)c1ccc(Cl)cc1
inactive: all assays above

CC(C)N=C=NC(C)C
inactive: all assays above

O=C(O)c1cc2ccccc2cc1O
inactive: all assays above

C=CCOCC(O)CCl (stereo not given)
inactive: all assays above

c1ccc2cc3ccccc3cc2c1
inactive: all assays above

c1ccc(CSCc2ccccc2)cc1
inactive: all assays above

CN1CC(=O)N/C1=N/C(=O)Nc1cccc(Cl)c1
inactive: all assays above
